# Screening data from PubChem BioAssay.
# SMN2 splice enh – increases expression of the SMN2 splice variant | HEK293 SMN2-luciferase splicing reporter, luminescence, 30-36 h | Potency, µM (series often up to 46.1 µM), for the others: top-dose activity change, positive = activation, actives largely listed as activators | 210,000 compounds, 2.8% hits; further: % of control where 0% means no effect; nearly all actives have a fitted effect of over 55% in size
#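 HEK293 cells carry an SMN2 minigene-luciferase reporter in which exon 7 inclusion puts luciferase in frame. Cells were seeded at 2000 cells/well, attached for 10-12 hours, then exposed to compounds for 30-36 hours at 37C before ONE-Glo luminescence.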
# Rab9 prom act – Rab9 promoter activation | Potency, µM (titrated, usually from 9.22 µM), for inactives: top-dose activation, negative = inhibition, most hits filed as activators | AID 485297 | Huh7 Rab9 promoter-luciferase reporter, luminescence, 24 h | 320,000 compounds, 2.8% hits; further: % of control where 0% means no effect; nearly all actives have a fitted effect of over 60% in size
#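 Huh7 reporter line, Rab9 promoter upstream of luciferase. Compound exposure 24 h at 37 °C in reduced-serum medium with 10% FBS. Read-out: luminescence.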
# ELG1 DNA repair – blocks ELG1-dependent DNA repair in HEK293T cells; 330,000 compounds, 2.3% hits; Potency, µM (series often up to 46.1 µM), inactives show top-dose activity change, negative = inhibition, hits mostly inhibitors; AID 504467; HEK293T ELG1-luciferase reporter, luminescence, 16 h; DNA damage induced by 5-fluorouridine; further: on the % scale 0 is the no-effect control and ±100 the full control effect; nearly all actives have a fitted effect of over 55% in size
#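 Quantitative HTS, concentration-response format. 2,000 cells/well co-treated with 5-fluorouridine and compound, 16 hr in 5% CO2 at 37 °C; ONE-Glo luminescence read after 30 min.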
# FLuc modulator – inhibits or activates purified firefly luciferase, miR-21 counter-screen | purified FLuc, Km substrates, luminescence inhibition | Potency, µM (series often up to 57.5 µM), inactives show at the top dose activity change, negative = inhibition, hits mostly inhibitors | 360,000 compounds, 6.9% hits | P08659;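 further: plate controls were vehicle for no effect and reference inhibitor for full effect; nearly all actives have a fitted effect of over 55% in size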
# Target sequence (P08659 whole entry, looked up): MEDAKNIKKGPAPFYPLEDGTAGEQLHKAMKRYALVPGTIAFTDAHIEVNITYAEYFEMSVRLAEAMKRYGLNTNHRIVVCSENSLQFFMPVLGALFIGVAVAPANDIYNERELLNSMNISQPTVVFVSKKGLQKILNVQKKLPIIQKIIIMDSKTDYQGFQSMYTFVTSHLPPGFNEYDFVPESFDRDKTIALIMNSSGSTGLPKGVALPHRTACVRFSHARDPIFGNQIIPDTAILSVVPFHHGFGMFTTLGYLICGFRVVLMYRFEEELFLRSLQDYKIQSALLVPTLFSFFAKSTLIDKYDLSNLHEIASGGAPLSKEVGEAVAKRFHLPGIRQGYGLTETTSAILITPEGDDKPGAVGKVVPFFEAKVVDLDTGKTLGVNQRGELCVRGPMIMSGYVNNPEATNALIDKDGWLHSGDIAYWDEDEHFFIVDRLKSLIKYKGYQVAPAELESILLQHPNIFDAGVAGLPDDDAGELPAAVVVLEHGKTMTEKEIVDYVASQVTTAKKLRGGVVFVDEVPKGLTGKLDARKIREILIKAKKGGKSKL
#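 Purified P. pyralis luciferase, 10 nM final, with Km-level 10 uM D-luciferin and 10 uM ATP in 50 mM Tris acetate pH 7.5, 10 mM Mg acetate, 0.01% Tween-20, 0.05% BSA; 6-point qHTS titration about 60 µM downward; luminescence read.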
# ELG1 genotoxic – induces genotoxicity in HEK293T cells with luciferase-tagged ELG1; HEK293T ELG1-luciferase reporter, luminescence, 16 h; Potency, µM (doses to about 46 µM), for inactives: top-dose activity change, positive = activation, most hits filed as activators; 330,000 compounds, 1.3% hits; AID 504466; further: % of control where 0% means no effect; nearly all actives have a fitted effect of over 60% in size
#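 Quantitative HTS format in 1536-well plates. HEK293T ELG1-luciferase reporter cells receive test compound and are incubated 16 hr at 37 °C, 5% CO2; ONE-Glo added, 30 min room temperature, then luminescence read.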
# NPC1 promoter act – NPC1 promoter activation; Huh7 NPC1 promoter luciferase reporter, 24 h; Potency, µM (top dose mostly 9.22 µM), without a hit: at the top dose activation, most hits filed as activators; 320,000 compounds, 2.4% hits; AID 485313; further: % of control where 0% means no effect; nearly all actives have a fitted effect of over 60% in size
#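 Cells: Huh7 expressing luciferase under the NPC1 promoter, 1500/well. Seeded 2 h, compound added, incubated 24 h at 37 °C. Luciferase reagent, 10 min ambient, then luminescence.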
# The depositor's hits bear a star; ? = inconclusive; nt = not tested or not shown; [ ] = another dose, or the depositor's remark. Compounds with a hit are over-represented: about 9.2% of the library has one in this group of screens. The call rests on the fitted dose curve; in most records, active means well fitted curve in the direction sought with a large enough effect; inconclusive means small, poorly fitted or top-dose-only effect, or another doubt; inactive means no such curve, though single readings can be large; an effect the other way counts as inactive or inconclusive. Potency means the concentration at half of the fitted maximal effect.
SMILES,SMN2 splice enh,Rab9 prom act,ELG1 DNA repair,FLuc modulator,ELG1 genotoxic,NPC1 promoter act
CC(=O)c1cccc(OCc2cc(C(=O)N3C[C@H]4CC[C@H]3C4)no2)c1,nt,2µM*,?,9.5µM*,?,2.5µM*
Cc1nc2cc(NCc3cc([N+](=O)[O-])ccc3O)ccc2n1Cc1ccccc1,3%,?,-4%,?,0%,5%
O=C1CCCC(O)=C1N=Nc1cccc(C(=O)O)c1,?,2.2µM*,?,8.5µM*,?,3.5µM*
Cc1ccccc1N=C1NC(=O)/C(=C/c2cccnc2)S1,nt,-7%,21µM*,3%,-14%,-4%
COc1ccc(CC(=O)Nc2cccc(-c3nnc(-c4ccco4)o3)c2)cc1,-18%,2%,?,-8%,-8%,0%
Cc1cccc(NC(=O)Cn2c(/C=C/c3ccccc3)nc3ccccc32)c1,nt,23%,?,3µM*,23µM*,12%
Cc1ccccc1NC(=O)c1csc2c1CCCC2,?,29%,?,19µM*,26µM*,?
N/C(=N\OC(=O)c1cccc2ccccc12)c1ccncc1,nt,-2%,?,24µM*,?,2%
O=c1c2ccccc2nc(/C=C/c2cccc(Br)c2)n1CCCO,nt,-4%,15µM*,-16%,-8%,-8%
Cc1c2ccccc2nc2c(F)c(NCCO)c(F)c(F)c12,25%,22%,?,21µM*,?,3%
CC(/C=C/c1ccccc1)=N\NC(=O)c1cc(C)[nH]n1,0%,15%,26%,-3%,1%,6%
CCS(=O)(=O)N1CCCc2cc(C(=O)Nc3cccc(C(C)=O)c3)ccc21,nt,nt,nt,-6%,nt,nt
COC(=O)COc1cccc(NC(=O)c2cc(OC)cc(OC)c2)c1,-22%,-4%,3%,?,1%,-3%
COc1cc(/C=C(\C#N)C(=O)NCCc2ccccc2)cc(OC)c1O,nt,-7%,8%,-15%,0%,-4%
O=C(NNC1=Nc2cccc3cccc1c23)c1ccccc1Br,-23%[1.84 µM],0%,10%,-1%,4%,0%
O=C(NCc1cccs1)Nc1cccs1,2%,12%,17%,?,0%,11%
CCc1ccc(NC(=O)CN(C(=O)N2CCN(CC)CC2)S(=O)(=O)c2ccc(C)cc2)cc1,nt,-2%,-11%,-2%,-3%,0%
CCOC(=O)c1c(NC(=O)c2ccc(S(=O)(=O)N(CCOC)CCOC)cc2)sc2c1CC(C)(C)NC2(C)C,nt,nt,nt,-5%,nt,nt
Cc1ccc(C(=O)Nc2cccc(C(=O)NC3CCCC3)c2)cc1,nt,?,-5%,12µM*,-7%,?
COc1ccc(S(=O)(=O)N(Cc2ccccc2)Cc2nc3ccccc3c(=O)[nH]2)cc1,8%,-1%,?,2%,-4%,-2%
COC(=O)c1ccc(OCC(=O)c2ccccc2OC)cc1,-25%,26%,?,?,15%,13%
COc1ccc(C2Nc3ccccc3C(=O)N2Cc2ccco2)cc1COc1ccccc1F (centres undefined),-7%,-3%,18µM*,6%,-3%,-1%
O=C(Nc1ccc(OC(F)(F)F)cc1)c1ccc(-n2cncn2)nc1,-25%,-11%,?,-2%,-3%,-18%
COc1ccccc1N(C)S(=O)(=O)c1ccc(Cl)c(C(=O)NCc2ccco2)c1,nt,nt,21µM*,nt,-2%,nt
CCC(=O)Oc1ccc(/C=C(\C#N)c2nc3ccccc3[nH]2)cc1OC,?,nt,nt,2.7µM*,nt,nt
O=C(Nc1ccc2c(c1)OCO2)Oc1ccccc1,-7%,nt,nt,11µM*,nt,nt
